Rows were chosen to be rich in hits. Some 1.6% of all compounds tested hit in one or more screens of this group.
ATG4B inhibitor – ATG4B (human) cysteine protease inhibition; ATG4B cleavage of LC3-PLA2, NBD-HPC fluorescence, 1 h; inhibition, % at 8.33 µM; 0.51% of 340,000 active; in the data active = inhibition above about 40%
Target sequence (Q9Y4P1 whole entry, looked up): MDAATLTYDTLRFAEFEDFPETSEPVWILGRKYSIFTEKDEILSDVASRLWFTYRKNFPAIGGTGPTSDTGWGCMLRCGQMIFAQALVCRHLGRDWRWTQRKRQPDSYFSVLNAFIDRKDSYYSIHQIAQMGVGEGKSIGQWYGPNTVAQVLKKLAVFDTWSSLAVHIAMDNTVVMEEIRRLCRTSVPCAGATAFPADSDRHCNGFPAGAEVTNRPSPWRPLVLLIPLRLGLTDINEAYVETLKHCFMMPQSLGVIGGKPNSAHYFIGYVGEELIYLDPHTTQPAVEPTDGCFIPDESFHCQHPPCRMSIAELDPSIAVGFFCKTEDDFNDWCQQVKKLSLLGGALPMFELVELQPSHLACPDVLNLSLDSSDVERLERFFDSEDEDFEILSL
Efflux pump mplx – blocks antifungal efflux pumps in multiplex yeast assay; S. cerevisiae Candida pump triplex, Nile Red efflux; inhibition, % at 10 µM; 0.44% of 330,000 active; AID 485275;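 active = plate passing quality check with inhibition over a set limit, or well fluorescence over plate mean plus 4 SD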;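 note: Nile Red retained in pooled yeast measured as flow cytometry median fluorescence; 0% = buffer negative control and 100% = Enniatin B positive control; higher means more Nile Red kept so more efflux inhibition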
CR mimetic SO – lowers age-related superoxide in aged yeast cells; S. cerevisiae aged cells, superoxide DHE fluorescence; active compounds read low; superoxide response (% of plate mean), % at 10 µM; 0.18% of 330,000 active; AID 2690;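 active = superoxide response under a set limit, about three screen SD below normal, cut at about 65% in these data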;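 note: yeast aged for seven days with compound at 30 °C before DHE staining; 100% = average MFI of all compound-treated wells on the plate with controls excluded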
GRK2 inh – human GRK2 inhibition via aptamer displacement. P25098. bead flow cytometry, FAM-aptamer displacement from GRK2. inhibition of aptamer binding, % at 10 µM. 0.59% of 330,000 active. AID 488847;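 active = inhibition of aptamer binding above 40%, roughly 3 SD of noise, on plates passing a quality check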;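 note: median bead fluorescence of bound FAM aptamer so fluorescent compounds give negative values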
Cmpd fluor yeast – counter-screen for efflux pump inhibitors: compound fluorescence | shares compounds with Efflux pump mplx | AID 588517 | fluorescence ratio to DMSO, % at 10 µM | S. cerevisiae AD/pABC3, flow cytometry | 4% of 1,700 active;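 active = fluorescence ratio to DMSO above its plate's cutoff, the plate mean ratio plus 5 SD, cut at about 210% in these data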;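 note: unstained yeast with no Nile Red so the signal is compound autofluorescence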
Mdr1 pump inh – inhibitors of Candida albicans Mdr1 efflux pump. inhibition, % at 10 µM. S. cerevisiae AD/CaMDR1, Nile Red efflux, flow cytometry. 1% of 1,700 active. shares compounds with Efflux pump mplx; in the data active = inhibition above about 26%;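 note: 0% = DMSO vehicle and 100% = reference inhibitor; higher means more Nile Red retained so more efflux inhibition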
Cdr2 pump inh – Candida Cdr2 efflux pump inhibition; Nile Red retention ratio vs DMSO, % at 10 µM; shares compounds with Efflux pump mplx; S. cerevisiae AD/CaCDR2, Nile Red retention, flow cytometry; 4% of 1,700 active; in the data active = Nile Red retention ratio vs DMSO above about 190%;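 note: higher ratio means more blocking of Cdr2 efflux of the dye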
CaCdr1 efflux inh – inhibitors of Candida albicans Cdr1 efflux pump. shares compounds with Efflux pump mplx. S. cerevisiae AD/CaCDR1, Nile Red efflux, flow cytometry. inhibition, % at 10 µM. 1% of 1,700 active. AID 588522;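 active = inhibition above the screen-wide mean plus twice its standard deviation, cut at about 32% in these data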
Numbers without * were called inactive; x = no result given.

SMILES	ATG4B inhibitor	Efflux pump mplx	CR mimetic SO	GRK2 inh	Cmpd fluor yeast	Mdr1 pump inh	Cdr2 pump inh	CaCdr1 efflux inh
CCOc1ccc(S(=O)(=O)N2CCCCCC2)cc1	-3	9.8*	102	0	108	0	100	0
CCOc1cccc(N(C(=O)CCC(=O)Nc2cc(C)on2)C(C(=O)NC(C)(C)C)c2ccc(OC)cc2)c1 (configuration not stated)	-16	0.5*	108	5	110	0	120	0
CCOC(=O)c1c(O)c2cccc3c2n(c1=O)CC3	-2	0	104	0	100	0	94	0
Oc1ccc(N=Nc2c(O)ccc3ccccc23)cc1	4	0.8*	100	2	145	0	204*	0
O=C1CCCC(=O)C1=C1SCCCS1	5	6.5*	102	1	91	0	96	0
COc1cccc(NC(=S)/C(=C(\[O-])c2cc(C)n(-c3ccccc3F)c2C)[n+]2ccc(N(C)C)cc2)c1	12	0	87	0	x	x	x	x
O=C(Oc1ccccc1/C=C\C(=O)c1cc2ccccc2o1)c1ccccc1	39	16*	81	0	103	0	100	0
Cc1cc(C(=O)NC2CC(C)(C)Cc3c2cnn3-c2ccc(F)cc2)no1 (configuration not stated)	-5	0	94	1	103	0	101	0
O=c1c2ccccc2ncn1Cc1cccc2ccccc12	3	-1	105	1	x	x	x	x
Cc1ccc(N=C2NC(=O)/C(=C\c3cccs3)S2)cc1C	15	6.8*	134	0	101	0	134	0
CC(C)CCOC(=O)/C(=C/c1ccco1)NC(=O)/C=C/c1ccccc1	27	0	101	0	x	x	x	x
Cn1cccc1Cc1nnc(SCC(=O)N2CCc3ccccc32)n1-c1ccc(F)cc1	3	0	99	0	x	x	x	x
CCOc1ccc(/C=N/NC(=O)c2nnn(-c3nonc3N)c2COc2ccc(F)cc2)cc1	-3	0	122	5	103	0	103	0
O=C(CSc1ccc(-c2ccccc2)nn1)NC1CCCCC1	-1	5.7*	107	0	98	0	95	0
O=C(COC(=O)c1ccc(S(=O)(=O)N2CCCCC2)cc1)NCc1ccco1	-1	1.6*	105	2	103	0	103	0
O=C1c2cc(Cl)ccc2OC2(CCNCC2)C12CC(c1ccc(Cl)cc1)=NO2 (configuration not stated)	-1	x	x	x	121	1	114	0
NC(=O)c1ncn([C@@H]2O[C@H](CNCc3cccn3-c3ccncc3)[C@@H](O)[C@H]2O)n1	-2	x	x	x	x	x	x	x
O=C(Nc1ccccc1C(=O)O)c1ccc(NC(=O)c2ccc(Br)o2)cc1	6	0	123	4	103	0	93	0
Cc1cc(C)nc(SCC(=O)Nc2ccccc2[N+](=O)[O-])n1	4	0	102	0	x	x	x	x
COc1ccc(N2C(=O)CC(NNC(=O)c3ccco3)C2=O)cc1 (configuration not stated)	-4	2.1*	120	0	105	0	110	0
O=C(COC(=O)c1ccc2c(c1)OCCO2)Nc1cccc(S(=O)(=O)N2CCOCC2)c1	-6	0.5*	98	3	104	0	105	0
COC(=O)CCNC(=O)Cc1ccc(S(=O)(=O)N2CCCCC2)s1	-5	x	x	x	x	x	x	x
C=CC[C@@H](CC(=O)N(CCO)Cc1ccccc1)C(=O)N[C@H](COC(=O)[C@@H](CC=C)Cc1ccc(F)cc1)Cc1c[nH]c2ccccc12	-7	162*	107	2	104	136*	112	135*
COc1ccc(-c2ccc3c(c2)S(=O)(=O)c2cccc(C(=O)NC4CCCCC4)c2C3=O)cc1OC	-1	1.1*	102	0	85	0	121	0
O=C(COC(=O)CSc1ccc2ccccc2c1)NC1CC1	-11	0	112	5	x	x	x	x
SMILES	ATG4B inhibitor	Efflux pump mplx	CR mimetic SO	GRK2 inh	Cmpd fluor yeast	Mdr1 pump inh	Cdr2 pump inh	CaCdr1 efflux inh
CCc1ccc(NC(=O)C(NS(=O)(=O)c2ccc3c(c2)CCN3C(C)=O)C(C)C)cc1 (configuration not stated)	-6	1.6*	99	2	105	0	89	0
NS(=O)(=O)c1ccc(CCNC(=O)CNC(=O)c2ccccc2F)cc1	7	0	98	3	x	x	x	x
COc1ccc(OC)c(Nc2nc3nonc3nc2N2CCCCC2)c1	-3	6.7*	105	0	91	0	112	0
Cc1ccc(NC(=O)C=NOCC(=O)Nc2cc(C)cc(C)c2)cc1	-2	0	91	0	x	x	x	x
Cc1ccc(CN2C(=O)C(Cc3ccccc3)Nc3ncnc(N4CCN(c5ccccc5)CC4)c32)cc1 (configuration not stated)	-1	1.1*	99	1	96	0	110	0
O=C(NC1CCCc2ccccc21)c1cncc(Br)c1 (configuration not stated)	10	3.4*	99	4	96	0	92	0
CCOc1ccc(OCC)c(NS(=O)(=O)c2ccc3c(c2)CCN3C(=O)C2CCC2)c1	-11	0	102	0	108	0	114	0
COc1cc2cc(CN(CCc3ccccc3C)C(=S)NCCCN(C)C)c(=O)[nH]c2cc1OC	-15	8.9*	95	0	105	0	97	0
Cc1cc(C)n2c(SCC(=O)N(C)C3CCS(=O)(=O)C3)nnc2n1 (configuration not stated)	-6	0.6*	111	13	110	0	109	0
CC1=NN(c2nc3ccccc3[nH]2)C(=O)/C1=C/N(C)C	3	2.4*	111	2	112	0	104	0
CC(/C=C1\SC(=O)N(CCCC(=O)O)C1=O)=C\c1ccccc1	11	0	111	0	x	x	x	x
CCN(CC)S(=O)(=O)c1ccc(OC)c(NC(=O)C2CC(=O)N(c3ccc(C)cc3)C2)c1 (configuration not stated)	-7	0	110	0	x	x	x	x
CC1(C)CC2(CC(c3cccs3)c3cc(Cl)c(O)cc3O2)NC(=S)N1 (configuration not stated)	-15	53*	111	0	102	75*	114	0
COc1ccc(C(=O)NC2CCN(Cc3c(F)cccc3Cl)CC2)cc1OC	0	0	120	0	x	x	x	x
Cc1cc([N+](=O)[O-])nn1CCCC(=O)Nc1ccc(Cl)cc1Cl	-7	0	103	7	x	x	x	x
O=C(NC(=S)Nc1c(Cl)ccc2nsnc12)c1ccco1	-7	0	107	x	x	x	x	x
Cn1ccc(C(=O)Nc2sc3c(c2C#N)CCC3)n1	1	0	89	0	106	-1	97	0
COc1cccc(C(=O)O/N=C(\N)c2ccncc2)c1OC	1	13*	101	0	98	0	107	0

Compound activity: PubChem, several laboratories
